Bioassay records as filed in PubChem BioAssay.
OTUD3 inh: inhibitors of human OTUD3 deubiquitinase; OTU domain-containing protein 3 (Homo sapiens), Q5T2D3; purified OTUD3, Ub-rhodamine fluorescence, 2 h; inhibition, % at 25 µM; 47,000 tested, 0.7% active
Target sequence (Q5T2D3 whole entry, looked up, the tested form may be a part): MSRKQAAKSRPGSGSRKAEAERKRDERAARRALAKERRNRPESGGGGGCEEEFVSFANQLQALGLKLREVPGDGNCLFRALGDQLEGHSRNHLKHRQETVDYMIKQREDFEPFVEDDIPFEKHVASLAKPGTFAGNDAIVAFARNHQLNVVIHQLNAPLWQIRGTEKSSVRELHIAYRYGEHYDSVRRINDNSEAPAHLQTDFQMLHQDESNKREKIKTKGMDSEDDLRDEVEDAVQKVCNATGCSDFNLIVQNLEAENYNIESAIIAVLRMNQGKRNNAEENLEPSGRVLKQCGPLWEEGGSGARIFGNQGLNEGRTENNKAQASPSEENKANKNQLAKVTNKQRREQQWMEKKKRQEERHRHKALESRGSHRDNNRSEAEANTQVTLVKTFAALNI
UCHL1 block: inhibitors of human UCHL1 deubiquitinase | Ubiquitin carboxyl-terminal hydrolase isozyme L1 (Homo sapiens), P09936 | purified UCHL1, Ub-rhodamine cleavage fluorescence | inhibition, % at 20 µM | 47,000 tested, 0.2% active | AID 1645859, 2021
USP17 inh: inhibitors of human USP17 deubiquitinase; Ubiquitin carboxyl-terminal hydrolase 17-like protein 5 (Homo sapiens), A8MUK1; purified USP17, Ub-rhodamine cleavage fluorescence, 3 h; 47,000 tested, 6.5% active; AID 1645855, 2021; inhibition, % at 50 µM
USP7 inh: inhibitors of human USP7 deubiquitinase. Ubiquitin carboxyl-terminal hydrolase 7 (Homo sapiens), Q93009. purified USP7, Ub-rhodamine cleavage fluorescence. inhibition, % at 20 µM. 47,000 tested, 0.3% active. AID 1645854, 2021
USP10 block: inhibitors of human USP10 deubiquitinase | inhibition, % at 20 µM | 47,000 tested, 1.1% active | purified USP10, Ub-rhodamine fluorescence, 60 min | Ubiquitin carboxyl-terminal hydrolase 10 (Homo sapiens), Q14694 | AID 1645856, 2021
USP8 inh: inhibitors of human USP8 deubiquitinase; inhibition, % at 20 µM; Ubiquitin carboxyl-terminal hydrolase 8 (Homo sapiens), P40818; purified USP8, Ub-rhodamine cleavage fluorescence, 30 min; 47,000 tested, 4.2% active
Numbers stand for hits; 0 = inactive. Sampled rows, rich in hits. Any-hit rate of the full collection: about 9.2%. Rule as the data show it: active = inhibition above about 30%; inactive = the rest.

SMILES	OTUD3 inh	UCHL1 block	USP17 inh	USP7 inh	USP10 block	USP8 inh
CCC(CC(C)C(=O)O)C(=O)CC/C1=C/C(C)C/C(C)=C/C(C)C(O)C(C)CCC(CCCC/C=C/C(C)CCC(C)OC(=O)CC(CC(=O)O)C(=O)O)OC(=O)CC(C(=O)O)CC(=O)OC1 (stereo not given)	0	0	0	0	0	0
Cn1c(=O)c2ncnnc2n(C)c1=O	89.7	50.5	95.5	0	88.9	98.2
O=C(c1cc(Cl)c(Cl)[nH]1)c1cc(Cl)cc(Cl)c1O	0	0	0	0	39.9	0
COc1oc(C2C\C(=C/C(C)=C/C(C)=C/C(C)=C/c3ccc([N+](=O)[O-])cc3)CO2)c(C)c(=O)c1C (stereo not given)	0	0	0	0	0	0
CC(C)n1[nH]c(=O)c2c1NC(=O)CSC2c1ccc(OCc2ccccc2)cc1 (stereo not given)	0	0	0	0	0	0
CO[C@H](c1ccccc1)[C@@H]1NC(=O)[C@H](C)NC(=O)[C@H](C[C@@H](C)CO)N(C)C(=O)[C@H]([C@H](O)c2cn(C(C)(C)[C@@H]3CO3)c3ccccc23)NC(=O)[C@H]([C@H](C)C=C(C)C)NC(=O)[C@H](CC(C)C)N(C)C(=O)[C@H](C(C)C)NC1=O	0	0	33.0	0	0	0
CO[C@H]1[C@@H](O)[C@H](C)O[C@H](O[C@H]2[C@H](Oc3cccc4c(O)c5c(=O)oc6ccc(C)c7c(=O)oc(c34)c5c67)O[C@H](C)[C@H](O)[C@@H]2O)[C@@H]1O	51.4	0	77.5	0	0	0
CC1CC[C@@]2(NC1)O[C@H]1C[C@H]3[C@@H]4CC=C5C[C@@H](O)CC[C@]5(C)[C@H]4CC[C@]3(C)[C@H]1[C@@H]2C (stereo not given in full)	0	0	51.7	0	0	0
CCCCCCC(O)CCCCCC/C=C/[C@H](O)[C@@H](OC(C)=O)[C@H](O)[C@H](N)C(=O)O (stereo not given in full)	0	0	35.4	0	0	0
CC(C)=CCC[C@H](C(=O)O)[C@@H]1CC[C@]2(C)C3=C(CC[C@@]12C)[C@@]1(C)CCC(=O)C(C)(C)C1CC3 (stereo not given in full)	0	0	36.3	0	38.3	0
CCC(C)[C@H]1C(=O)O[C@H](C(C)C)C(=O)N(C)[C@@H](C(C)CC)C(=O)O[C@H](C(C)C)C(=O)N(C)[C@@H](C(C)C)C(=O)O[C@H](C(C)C)C(=O)N1C (stereo not given in full)	0	0	0	0	0	0
CN(C)[C@@H]1C(=O)C(C(N)=O)=C(O)[C@@]2(O)C(=O)C3=C(O)c4c(O)cccc4[C@@](C)(O)C3[C@H](O)[C@@H]12 (stereo not given in full)	90.1	89.5	84.5	89.1	61.6	50.5
O=S1(=O)[C@H]2C[C@@H]3CNC[C@@]2(CN1Cc1ccncc1)O3	0	0	0	0	0	0
COc1ccc(C2SCC(=O)Nc3c2c(=O)[nH]n3C2CCCCC2)cc1 (stereo not given)	0	0	67.6	0	0	0
CCCCNC(=O)c1cc2cccnc2n(Cc2ccccc2)c1=O	0	0	69.3	0	0	0
O=C(O)CN1CCC2(CC1)OC(=O)N(Cc1ccccc1)c1ccccc12	0	0	0	0	0	0
CC(NC(=O)c1cn(C)c2ncccc12)c1ccccn1 (stereo not given)	0	0	0	0	0	0
CCOC(=O)[C@@H]1[C@@H](c2ccccc2)CN2CCN(C(=O)c3cnccn3)C[C@H]12	0	0	0	0	0	0
O=C1CSC(c2ccc(Cl)cc2)c2c(n(C3CCCC3)[nH]c2=O)N1 (stereo not given)	0	0	0	0	0	0
Cc1cccc(COc2ccc(C3SCC(=O)Nc4n[nH]c(C)c43)cc2)c1 (stereo not given)	0	0	56.1	0	0	85.5
CCC(CC)n1[nH]c(=O)c2c1NC(=O)CSC2c1ccc2c(c1)OCO2 (stereo not given)	0	0	64.8	0	0	43.4
O=C(CNC(=O)OCc1ccccc1)Nc1ccc(Br)cc1C(=O)c1ccccc1Cl	0	0	77.1	0	0	0
CCn1cc(C(=O)NCc2ccc(OC)cc2)c2cccnc21	0	0	0	0	0	0
CC(C)c1cc2c(c(O)c1O)C1(C(=O)O)CCCC(C)(C)C1CC2 (stereo not given)	46.5	0	87.8	0	0	0
O=C(c1ccc2c(c1)OCO2)N1CC(C(=O)N2CCC3(CC2)OCCO3)C1	0	0	0	0	0	0
SMILES	OTUD3 inh	UCHL1 block	USP17 inh	USP7 inh	USP10 block	USP8 inh
O=C1CSC(c2ccc(F)cc2)c2c(n(C3CCCCCC3)[nH]c2=O)N1 (stereo not given)	0	0	0	0	0	83.3
C/C=C/COC(=O)C1=C(C)N[C@]2(C)C[C@H]1c1ccccc1O2	0	0	0	0	0	0
COc1cc(N2CC[C@@H]3OCCN(C)[C@H]3CC2)ncn1	0	0	0	0	0	0
Oc1ccc2cc(Br)ccc2c1CN1CC=C(c2ccccc2)CC1	0	0	0	0	0	43.5
O=C(NC[C@H]1OC[C@@H]2CCN(Cc3nccs3)C[C@@H]21)c1ccno1	0	0	0	0	0	0
O=C(Nc1cccnc1)c1cc2cccnc2n(Cc2ccccc2)c1=O	0	0	0	0	0	0
Cc1ccc2nc(COC(=O)C(O)(c3ccccc3)c3ccccc3)cc(=O)n2c1	0	0	0	0	0	40.1
CC(=O)OC1C[C@H]2OC3C=C(C)CC[C@]3(C)[C@]1(C)[C@@]21CO1 (stereo not given in full)	0	0	0	0	0	0
CCCC1Cc2cc3c(c(O)c2C(=O)O1)-c1c(c(OC)c2oc4c(O[C@H]5C[C@H](O)[C@H](O[C@H]6C[C@H](O)[C@H](O[C@H]7C[C@H](OC)[C@H](O)C(C)O7)C(C)O6)C(C)O5)ccc(O)c4c(=O)c2c1O)[C@H](O)[C@@H]3O (stereo not given in full)	0	0	37.2	0	0	0
CN(C)[C@@H]1C(=O)C(C(N)=O)=C(O)[C@@]2(O)C(=O)C3=C(O)c4c(O)cccc4[C@@](C)(O)[C@H]3C[C@@H]12	0	0	50.8	0	0	0
COc1ccc(OC)c(-c2c(C#N)c(C)nc3c2N2CCC3CC2)c1	33.3	0	48.6	0	0	0
CC(C)c1cc2c(c(O)c1O)[C@@]1(C(=O)O)CCCC(C)(C)[C@@H]1CC2	35.9	0	78.7	0	0	0
O=C(CN1CC=C(c2ccccc2)CC1)Nc1ccc2c(c1)OCO2	0	0	0	0	0	0
